# In the library only some 1.4% were active in any assay of this set; here they are far more common.
# A3A deaminase = human APOBEC3A DNA deaminase inhibition; recombinant A3A, FAM/TAMRA ssDNA deamination fluorescence; P31941; inhibition, % at 20 µM; 330,000 compounds, 0.41% hits;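 active = at least 40% inhibition at 20 µM here, with at most 30% in a related deaminase screen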;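 note: plate controls were A3A with DMSO for no effect and wells lacking A3A enzyme for full effect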
# HDAC3 inhib = inhibitors of human histone deacetylase 3 | AID 2718 | recombinant HDAC3, fluorogenic peptide/trypsin coupled, fluorescence | inhibition, % at 8.3 µM | O15379 | 320,000 compounds, 0.15% hits; in the data active = inhibition above about 26%, passing the limit was not always enough
# Target sequence (O15379 whole entry, looked up): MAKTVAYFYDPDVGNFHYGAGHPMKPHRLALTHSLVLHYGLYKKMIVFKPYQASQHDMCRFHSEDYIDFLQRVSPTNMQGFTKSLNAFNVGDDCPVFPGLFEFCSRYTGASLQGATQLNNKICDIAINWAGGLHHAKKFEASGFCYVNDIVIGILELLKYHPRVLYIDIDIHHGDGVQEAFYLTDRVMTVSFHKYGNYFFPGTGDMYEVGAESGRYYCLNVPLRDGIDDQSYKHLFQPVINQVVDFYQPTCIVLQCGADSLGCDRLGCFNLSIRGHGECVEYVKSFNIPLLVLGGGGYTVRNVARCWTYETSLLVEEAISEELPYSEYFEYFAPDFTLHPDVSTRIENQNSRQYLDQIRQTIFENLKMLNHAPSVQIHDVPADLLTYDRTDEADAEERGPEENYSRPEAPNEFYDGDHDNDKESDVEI
# LANA-H2B inh = blocks KSHV LANA binding to histone H2A/H2B; Q9QR71; cell-free LANA-H2A/H2B peptide, fluorescence polarization; inhibition, % (test concentration not listed); 320,000 compounds, 0.6% hits; AID 2629; in the data active = inhibition mostly above about 10%, no sharp cut-off; inactive = mostly below about 6.7%
# A3G deaminase = blocks human APOBEC3G single-stranded DNA deamination | recombinant A3G, ssDNA deamination FAM/TAMRA fluorescence | Q9HC16 | 330,000 compounds, 0.28% hits | AID 493012 | inhibition, % at 20 µM;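 active = inhibition of at least 40% at 20 µM, with no more than 30% in the related APOBEC3A deaminase screen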;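 note: plate controls were DMSO wells with A3G for no effect and wells lacking A3G enzyme for full effect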
# A3A conf = confirmation of human APOBEC3A DNA deaminase inhibitors | shares compounds with A3A deaminase | recombinant A3A, ssDNA deaminase UDG fluorescence assay | inhibition, % at 20 µM | 1,400 compounds, 63% hits;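 active = inhibition reaching a set limit, 80% of the first screen's cutoff, at 20 µM in any replicate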;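 note: plate controls were DMSO wells with A3A for no effect and wells lacking A3A enzyme for full effect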
# UDG ctr A3A = inhibits UDG, flagging false APOBEC3A inhibitors; shares compounds with A3A deaminase; UDG counterscreen, FAM/TAMRA uracil oligo fluorescence; inhibition, % at 20 µM; 1,000 tested, under 10 active; call rule not given here
# Numbers without * were called inactive; ? = inconclusive; . = no result given.
SMILES,A3A deaminase,HDAC3 inhib,LANA-H2B inh,A3G deaminase,A3A conf,UDG ctr A3A
CC(C)C(NC(=O)c1ccc(Cl)cc1Cl)C(=O)N1CCC1 (stereo not given),-3,3,2,-10,.,.
CNC(=O)c1cc(Cl)c(OC)c(OC)c1,57*,3,-12,12,12,.
C[N+](C)(C)CCCCCCC(=O)/C=N/O,61*,-2,-2,15,67*,5
Cc1ccc(C(=O)C2=C(O)C(=O)N(CCN3CCOCC3)C2c2ccccn2)o1 (stereo not given),-1,.,.,1,.,.
NC(=S)Nn1c(-c2ccccc2)nc2ccccc2c1=O,42*,3,-2,-3,2,-3
Cc1ccn(C)c(=N)c1,48*,-1,-1,10,56*,3
CCCCCn1c2c(c(=N)c3ccccc31)CCC2,58*,4,-4,18,74*,2
CCCCNC(=O)CSc1nnc(-c2cccc(S(=O)(=O)N3CCOCC3)c2)o1,-6,.,.,-9,.,.
CC1CCN(C(=O)c2ccc(CNS(=O)(=O)c3ccc(C(C)(C)C)cc3)cc2)CC1,-4,10,-1,-6,.,.
O=C(CN1C(=O)S/C(=C/c2ccccn2)C1=O)N1CCOCC1,57*,10,-1,3,2,.
CC(C)CCOCC(O)CCC(=O)NNC(=S)Nc1ccccc1 (stereo not given),92*,-1,3,-4,-4,1
C=C(NC(=O)C(=C)NC(=O)c1csc(C2=NC3c4csc(n4)C4NC(=O)c5csc(n5)C([C@@](C)(O)C(C)O)NC(=O)C5CSC(=N5)/C(=C\C)NC(=O)C(C(C)O)NC(=O)c5csc(n5)[C@]3(CC2)NC(=O)C(C)NC(=O)C(=C)NC(=O)C(C)NC(=O)C(C(C)CC)NC2C=Cc3c(C(C)O)cc(nc3C2O)C(=O)OC4C)n1)C(N)=O (stereo not given in full),-1,-9,1,-2,.,.
O=C(C[C@@H]1C/C=C\C[C@H](Cc2ccc(F)cc2)C(=O)OCCNC1=O)N[C@H](CO)Cc1ccccc1,-2,-4,5,-6,.,.
Cc1ccc(NC(=O)c2ccccc2CCc2ccccc2)c(C)c1,100*,-2,5,2,4,.
O=C(CNC(=O)c1cccs1)Nc1cccc(S(=O)(=O)N2CCOCC2)c1,3,.,.,-7,.,.
O=[N+]([O-])c1ccc(CSc2ccc(S(=O)(=O)N3CCOCC3)cn2)cc1,3,.,.,18,.,.
COc1ccccc1N1C(=N)S/C(=C\c2ccc(-c3ccccc3C(=O)O)o2)C1=O,44*,8,0,28,32*,-2
O=S(=O)(c1ccc(Br)s1)N1CCN(CCOc2ccccc2)CC1,2,2,-1,3,.,.
COc1ccc(CCCc2nnc(SCC(=O)Nc3ccc(C)c(C)c3)o2)cc1,50*,-2,12,27,72*,4
Cc1ccc(C)c(-c2csc(NC(=O)c3cnccn3)n2)c1,-4,-2,-2,-4,.,.
CC(C)[N+](C)(C)CC#CC(O)(c1ccccc1)c1ccccc1,65*,4,7,26,73*,-3
COc1ccc(CCCC(=O)NCCc2ccccc2)c(C)c1,41*,4,2,6,12,.
CC(C)Cc1nnc(NC(=O)CCC(=O)Nc2ccccc2)s1,-3,4,2,-4,.,.
Cc1ccc2c(c1)N(C)/C(=C/c1cccc[n+]1CCO)S2,48*,0,-44,16,83*,2
CC1CC(OCC(O)C[N+]2(C)CCOCC2)CC(C)(C)C1 (stereo not given),62*,.,-1,18,69*,4
SMILES,A3A deaminase,HDAC3 inhib,LANA-H2B inh,A3G deaminase,A3A conf,UDG ctr A3A
COc1ccc(NC(=O)/C=C/c2cccc(Br)c2)cn1,41*,11,8,-7,15*,1
CC(C)(C)OC(=O)NCCCCCNC(=O)c1ncn(Cc2ccccc2)c1C(=O)NCCCCCNC(=O)OC(C)(C)C,17,5,3,7,.,.
C[C@H](NC(=O)c1cc2c(cn1)[nH]c1ccccc12)C(=O)O,2,2,6,37,.,.
COc1ccc(CCNC(=O)CN(c2ccc(OC)c(OC)c2)S(=O)(=O)c2ccccc2)cc1OC,-2,.,-1,-8,.,.
O=C(/C=C/c1ccccc1)c1cc(Br)ccc(=O)c1O,41*,8,-4,17,40*,.
O=C(Cn1ccc([N+](=O)[O-])n1)N1CCc2ccccc21,5,-2,-2,1,.,.
O=C(NCc1ccccc1CN1CCCCC1)c1ccccc1N1CCCC1=O,57*,-9,.,14,61*,-3
CN(Cc1ccccc1)C1=CC(=[N+]2CCCC2)CC(C)(C)C1,57*,10,-6,19,70*,-2
O=C(COC(=O)c1ccc2ncsc2c1)NCc1ccccc1Cl,-1,11,-2,-2,.,.
O=C(NCc1ccccc1CN1CCCCC1)c1ccc(Cl)cc1N1CCCC1=O,32,-1,0,48,.,.
CCCCn1nc(C(=O)Oc2ccc3c(C)cc(=O)oc3c2)c2ccccc2c1=O,36,.,.,8,.,.
COc1cccc2c1C(=O)c1c(O)c3c(c(O)c1C2=O)C[C@](O)(C(C)=O)C[C@H]3O[C@@H]1C[C@@H](N)[C@@H](O)[C@@H](C)O1,50*,10,11,24,42*,.
CCOC(=O)c1c(NC(=O)Cn2ccsc2=N)sc(C)c1C,57*,7,-4,10,24,.
CSC1=NSC2=NC(=O)/C(=C/c3coc4ccc(O)cc4c3=O)C(=N)N12,45*,-8,-8,23,36*,-7
Cc1ccc2c(c1)N(C)/C(=C/c1cccc[n+]1C)S2,67*,7,-96,23,91*,1
C/C(=N\NC1=NCCN1)c1ccccc1,0,2,-4,-5,.,.
Cc1ccc2c(CC(=O)OCc3cc(=O)n4c(n3)sc3ccccc34)coc2c1,44*,3,2,10,26,.
COc1ccc(NC(=O)c2ccc(N3C(=O)C4CC=C(Cl)CC4C3=O)cc2)cc1 (stereo not given),0,-3,1,2,.,.
COc1ccc(NC(=O)C(=O)N2N=C3CCCCC3C2(O)C(F)(F)F)cc1 (stereo not given),55*,-13,0,10,54*,-1
CCOc1c(Cl)cc(/C=C/C(=O)N(CC)CC(=O)Nc2ccc(NC(C)=O)cc2)cc1OC,1,?,4,-12,.,.
CC(OC(=O)c1cc(S(=O)(=O)N2CCOCC2)ccc1Br)C(=O)N1CCOCC1 (stereo not given),0,-9,-1,-6,.,.
C=CCn1c(C)c(/C=C/c2cc[n+](C)cc2)c2ccccc21,42*,13,-220,-5,59*,-14
Cc1ccc(Nc2nc(-c3ccc(S(=O)(=O)N4CCCC4)cc3)cs2)cc1C,87*,-3,-1,-3,-7,0
COc1ccc(C(CC(=O)N2CCOCC2)c2c(OC)cc(OC)c3c(-c4ccccc4)cc(=O)oc23)cc1 (stereo not given),60*,1,1,11,48*,-2
Cc1cc(C)cc(Nc2nc(-c3ccc(S(=O)(=O)N4CCCC4)cc3)cs2)c1,-2,3,-7,-6,.,.
